# Screening results (PubChem BioAssay)
# The list is not random: actives were taken first. Their share in the collection is about 1.2%.
# mIDH1 inhibitor: blocks human mutant IDH1 R132H enzyme. IDH1-R132H enzyme, NADPH consumption, diaphorase/resazurin fluorescence. AID 602179. 390,000 tested, 0.093% active. Potency, µM (top dose mostly 76.6 µM), without a hit: at the highest dose activity change, negative = inhibition, usual class: inhibitors. O75874; also: potency is read from the fitted curve at half-maximal effect; % is scaled to controls: 0 for no effect and ±100 for the full control effect; nearly all actives have a fitted effect of over 65% in size
#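 IDH1-R132H (0.5 ug/mL dispensed) in pH 7.5 Tris buffer was preincubated 30 min with compound, then given a substrate mix of 0.016 mM NADPH and 2 mM alpha-KG for 80 min at room temperature; remaining NADPH was read by diaphorase/resazurin fluorescence.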
# KCNH2 3.1 block: blocks the human KCNH2 3.1 channel isoform | U2OS KCNH2 3.1, thallium flux FluxOr; stronger effect = lower value | activity change, % (tested at about 1.8 µM) | 340,000 tested, 0.95% active | AID 720553;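 active = maximum activity change below -70%; inconclusive = maximum activity change from -70% to -50%; inactive = maximum activity change above -50%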;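 also: thallium influx rate constant from kinetic fluorescence after stimulation buffer; % is scaled to controls: 0 for no effect and ±100 for the full control effect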
#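 Kinetic fluorescence (2 min after stimulation buffer) measures Tl+ influx through KCNH2 3.1 expressed by viral transduction in U2OS cells; the rate constant is normalized against DMSO controls serving as positive and negative references.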
# Anesthetic bind: binds horse apoferritin like a general anesthetic; P02791; apoferritin/1-aminoanthracene competitive binding, fluorescence; Potency, µM (doses to about 77.5 µM), for the others: at the highest dose activity change, negative = displacement, actives largely listed as inhibitors; 350,000 tested, 0.074% active; also: potency is read from the fitted curve at half-maximal effect; % is scaled to controls: 0 for no effect and ±100 for the full control effect; nearly all actives have a fitted effect of over 20% in size
#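 Probe: 1-aminoanthracene (50% saturated, PBS). Protein: horse-spleen apoferritin, 10 uM. Incubation: 10 min, room temperature. Detection: 380 nm excitation, 535 nm emission. Analysis: normalized response, four-parameter Hill.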
# hERG WT inh: inhibitors of human wildtype KCNH2 potassium channel; 340,000 tested, 0.37% active; Q12809; U2OS, BacMam KCNH2, thallium flux FluxOr; stronger effect = lower value; activity change, % at 1.84 µM; AID 720551;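 active = maximum activity change below -70%; inconclusive = maximum activity change between -70% and -50%; inactive = maximum activity change above -50%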; also: % is scaled to controls: 0 for no effect and ±100 for the full control effect
#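 U2OS cells were transduced with wild-type KCNH2 virus (2.03 x 10^8 / mL) for 4 h at room temperature, then cultured overnight at 37 C. Thallium flux was read with FluxOr dye. Rate constants were normalized to DMSO controls.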
# ASM inhibitor: inhibitors of human secretory acid sphingomyelinase. P17405. placental ASM, HMU-PC fluorogenic substrate, 60 min. Potency, µM (top dose mostly 57.5 µM), inactives show at the top dose activity change, negative = inhibition, usual class: inhibitors. 340,000 tested, 0.006% active. AID 504937; also: potency is read from the fitted curve at half-maximal effect
#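 Human placenta-derived ASM enzyme was preincubated with compound for 10 minutes at room temperature, then given fluorogenic substrate HMU-PC0 (9 uM final) for 60 minutes at 37 °C; a pH 10 stop preceded fluorescence reading at Ex 386/Em 447 nm.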
# Resorufin autofl: interferes with resorufin fluorescence in IDH1 counter-screen; inhibition of signal, % at 51.2 µM; shares compounds with mIDH1 inhibitor; Resorufin detection reagent fluorescence interference, cell-free; 750 tested, under 10 active; AID 623980;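 also: 0% = wells with normal resorufin and full inhibition = wells lacking resorufin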
# IDH1 WT: wild-type IDH1 (human) inhibition counterscreen; AID 623995; Potency, µM (top dose mostly 115 µM), for inactives: at the highest dose activity change, negative = inhibition, actives largely listed as inhibitors; 750 tested, 9% active; shares compounds with mIDH1 inhibitor; WT IDH1 enzyme, NADPH diaphorase/resazurin fluorescence;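 also: potency is read from the fitted curve at half-maximal effect; 0% = full WT IDH1 enzyme control and full inhibition = no enzyme wells; nearly all actives have a fitted effect of over 55% in size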
# IDH1 R132H conf: confirmation of human mutant IDH1 inhibitors | Potency, µM (highest dose often 76.6 µM), for inactives: at the top dose activity change, negative = inhibition, actives largely listed as inhibitors | 750 tested, 83% active | shares compounds with mIDH1 inhibitor | IDH1 R132H enzyme, NADPH diaphorase/resazurin fluorescence; also: potency is read from the fitted curve at half-maximal effect; nearly all actives have a fitted effect of over 50% in size
# * hit, by the source's call; ? = inconclusive; · = not tested or not shown; [ ] = dose if it differs, or a comment. Unless noted, calls follow the shape of the dose curve; as a rule, active = well fitted curve in the direction sought with a large enough effect; inconclusive = small, poorly fitted or top-dose-only effect, or another doubt; inactive = no such curve, though single readings can be large; an effect the other way counts as inactive or inconclusive.
SMILES,mIDH1 inhibitor,KCNH2 3.1 block,Anesthetic bind,hERG WT inh,ASM inhibitor,others
COc1ccccc1N1CCN(Cc2ccc(Br)cc2)CC1,4%,-76*,-7%,19,3%,
C=CCn1c(O)c(C(C)=NCCN2CCN(C(=S)NC)CC2)c(=O)[nH]c1=O,3%,-10,5%,-99*,1%,
CC(C)OC(=O)C(O)(c1ccc(Cl)cc1)c1ccc(Cl)cc1,·,·,-3%,·,·,
COc1cc(CN2C(=O)NC(=O)C3(Cc4cc(C)ccc4N(C)C3)C2=O)cc(OC)c1 (stereo not drawn),9%,-3,2%,-5,-1%,
CC12CCC3c4ccc(OC(=O)N(CCCl)CCCl)cc4CCC3C1CCC2O (stereo not drawn),3%,-89*,·,34,-5%,
CS(=O)(=O)c1ccc(C2=C(CNC(=O)c3ccncc3)[C@H]3CC[C@@H](C2)N3Cc2ccccc2)cc1,-2%,-91*,·,?,·,
O=C(NCC1=C(c2cccc3ccccc23)C[C@@H]2CC[C@H]1N2Cc1ccco1)c1cccs1,0%,-109*,·,?,·,
CS(=O)(=O)c1ccc(C2=C(CNC(=O)c3nccs3)[C@H]3CC[C@@H](C2)N3CCOc2ccccc2)cc1,-1%,-78*,·,?,·,
C[C@@H]1CO1,·,·,-8%,·,·,
CCC1OC2(C)C(O)C(/C=C/C=C/C=C/c3oc(=O)cc(OC)c3C)OC1(C)C2OC(C)=O (stereo not drawn),·,·,-14%,·,·,
O=C1CCCC2C3CC(CN12)C1CCCCN1C3 (stereo not drawn),·,·,3%,·,·,
CC1(C)[C@@H](O)C[C@H]2[C@](C)(O)[C@@H]3CC[C@H]4[C@@H](O)[C@@]3(C[C@@H](O)[C@@]21O)C[C@@]4(C)O,·,·,4%,·,·,
COc1ccc(CN2CCCC(C(=O)c3ccc(Cl)cc3)C2)c(O)c1 (stereo not drawn),6%,-72*,-2%,-31,-3%,
Cc1cccc(N2CCN(CCc3ccccc3)CC2)c1C,5%,-82*,-13%,-48,-2%,
C=CCN1C(=O)NC(=O)/C(=C\c2ccc(-c3ccccc3[N+](=O)[O-])o2)C1=O,13%,-8,40µM*,4,-9%,
c1cc[n+]2c(c1)-c1cccc[n+]1CC2,·,·,-1%,·,·,
O=C(c1cc(F)ccc1F)C1CCCN(Cc2cccc(Cl)c2)C1 (stereo not drawn),5%,0,-15%,·,-1%,
O=C(c1ccc(Cl)cc1)C1CCCN(Cc2cccc3cccnc23)C1 (stereo not drawn),1%,-99*,-10%,-71*,-2%,
Oc1ccc2c(c1)[C@@]13CCCCC1[C@@H](C2)N(CC1CCC1)CC3 (stereo partly drawn),·,·,0%,·,·,
COC(=O)C1=C(c2ccc(F)cc2OCc2ccccc2)C[C@@H]2CC[C@H]1N2C(=O)NCCOc1ccc(OC)cc1,6%,-87*,·,2,-5%,
O=C(c1cc(F)ccc1F)C1CCCN(CCCc2ccccc2)C1 (stereo not drawn),-1%,-101*,-12%,4,-3%,
CCOC(=O)c1c(/N=C/c2c(O)n(-c3cccc(C)c3)c(=O)[nH]c2=O)sc2c1CCCC2,?,15,-10%,13,8%,Resorufin autofl=6;IDH1 WT=1%;IDH1 R132H conf=11µM*
Cc1cc(OCC(=O)NC2CCS(=O)(=O)C2)c2c3c(c(=O)oc2c1)CCC3 (stereo not drawn),3%,-1,-9%,-250*,7%,
O=C(c1ccc(Cl)cc1)C1CCCN(Cc2cccc3ncccc23)C1 (stereo not drawn),-1%,-5,-17%,34,2%,
CS(=O)(=O)c1ccc(C2=C(CNC(=O)c3cccs3)[C@H]3CC[C@@H](C2)N3CCOc2ccccc2)cc1,-4%,-94*,·,-103*,·,
SMILES,mIDH1 inhibitor,KCNH2 3.1 block,Anesthetic bind,hERG WT inh,ASM inhibitor,others
COc1ccc2c(c1)CC1(CN2C)C(=O)NC(=O)N(CCc2ccccc2)C1=O (stereo not drawn),7%,-95*,?,1,-6%,
COc1ccc(CN(CCc2c[nH]c3ccccc23)Cc2ccc(OC)cc2)cc1,6%,-106*,·,-43,-9%,
Cc1ccccc1N1C(=O)NC(=O)/C(=C\c2ccc3c(c2)CCCN3Cc2ccccc2)C1=O,52µM*,0,?,0,-1%,
CCC1(CC)CCNC1=O,·,·,4%,·,·,
COc1cccc(C(=O)C2CCCN(Cc3ccc(F)cc3)C2)c1 (stereo not drawn),-2%,-33,-18%,18,2%,
CCOC(=O)c1cccc(C2=C(CNC(=O)c3ccc([N+](=O)[O-])cc3)[C@H]3CC[C@@H](C2)N3Cc2ccccc2)c1,-10%,-113*,·,-76*,·,
CC(C)C[C@H](NC(=O)[C@H](CC(C)C)NC(=O)[C@H](Cc1ccccc1)NC(=O)[C@@H](N)Cc1ccc(O)cc1)C(=O)N[C@@H](CCCN=C(N)N)C(=O)N[C@@H](CC(N)=O)C(=O)N1CCC[C@H]1C(=O)O,·,·,5%,·,·,
COC(=O)C1=C(c2ccccc2OCc2ccccc2)C[C@@H]2CC[C@H]1N2C(=O)NCc1ccc(N(C)C)cc1,10%,-116*,·,-13,-5%,
CCC(=O)Oc1ccc2c(c1)CCC1C2CC[C@]2(C)C(OC(=O)CC)CCC12 (stereo partly drawn),·,·,72%,·,·,
O=C(NCC1=C(c2cccc3ccccc23)C[C@@H]2CC[C@H]1N2Cc1ccco1)c1ccncc1,-5%,-4,·,11,·,
C=C1C(O)C2OC3(CCC(/C=C/C(C)C4CC(C)=CC5(OC(CC(C)(O)C(=O)O)CCC5O)O4)O3)CCC2OC1C(O)CC(C)C1OC2(CCCCO2)CCC1C (stereo not drawn),·,·,6%[3.34 µM],·,·,
Cc1cc(OCC(=O)NCC2CCC(C(=O)O)CC2)c2c3c(c(=O)oc2c1)CCC3 (stereo not drawn),8%,1,-5%,1,-5%,
CC(C)c1c(CN(C)[C@@H](C)Cc2ccccc2)n(C)n(-c2ccccc2)c1=O,·,·,-1%[29.3 µM],·,·,
